Hits are enriched below; roughly 2.7% of the tested compounds scored in any of these assays.
MsrA act: activates bovine MsrA enzyme | purified bovine MsrA, absorbance read-out | AID 602163 | 0.3% of 360,000 active | activation, % at 10.6 µM; in the data active = activation above about 7.5%
NadD block: inhibitors of Staphylococcus aureus NadD; purified NadD enzyme, colorimetric absorbance read-out; inhibition, % at 20 µM; 0.78% of 360,000 active; in the data active = inhibition above about 26%
rCAG binder: molecules binding r(CAG) RNA repeats; r(CAG) RNA repeat, TO-PRO-1 dye displacement fluorescence; inhibition, % at 3 µM; 1.3% of 370,000 active; AID 651821;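 active = inhibition above the plate cutoff, the mean of all test compounds on that plate plus 3 SD, cut at about 35% in these data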;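 note: higher means more dye released from RNA so lower well fluorescence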
MsrA inh: inhibitors of bovine MsrA; 0.75% of 360,000 active; inhibition, % at 15.5 µM; purified bovine MsrA, absorbance read-out
MsrA conf: confirmation of bovine MsrA inhibitors | shares compounds with MsrA inh | purified bovine MsrA, absorbance read-out | inhibition, % at 15.5 µM | 41% of 2,300 active | AID 651822;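 note: coupled to thioredoxin reductase with NADPH and selenocystamine and DMSO as substrate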
Each line names hits and unclear results; the compound was inactive in the other large screens (follow-up assays come after a bar, where shown). Cut-off read from the data, not from the text of the source, unless noted: active = inhibition above about 4.5%; inactive = the rest.

CCCCCOC(=O)C(C)c1c(C)[nH]c(=S)[nH]c1=O (centres undefined)	MsrA inh 12.5 | MsrA conf 8.8
COc1cc2c(cc1OC)-c1cc(Nc3ccccc3Br)nc(=O)n1CC2	MsrA inh 7.5 | MsrA conf inactive
NC(CSS(=O)(=O)O)=NCCC12CC3CC(CC(O)(C3)C1)C2	MsrA inh 7.5 | MsrA conf inactive
CC(=O)c1ccc(N2CCN(C(=O)c3ccc(Cn4c(=S)[nH]c5ccc(N6CCOCC6)cc5c4=O)cc3)CC2)cc1	MsrA inh 5.0 | MsrA conf 4.8
O=C1NC(=O)C(=O)N1	none
CC(C)(O)C#Cc1ccc(N2C(c3ccsc3)=Cc3ccc(F)cc3C2c2c[nH]c3ccc(C#N)cc23)cc1 (centres undefined)	none
COc1ccccc1/C=C/C=N/NC(=O)c1cccs1	MsrA inh 5.8 | MsrA conf 6.7
Cc1ccc(S(=O)(=O)N(C)CC(=O)N(C)Cc2cccs2)cc1	none
CC(=O)N1CCN(C2=NC(=O)C(=C3CCCCC3)S2)CC1	none
Cc1ccc(CNC(=O)C2CCCN(S(=O)(=O)c3cccc4nonc34)C2)cc1 (centres undefined)	none
COc1cc(/C=C2/C(=O)NN(c3ccc(F)cc3)C2=O)cc(Cl)c1O	none
O=C(/C=C/c1ccccc1)NNC1=NS(=O)(=O)c2ccccc21	MsrA inh 4.8 | MsrA conf 5.5
COc1ccc(/C=N/NC(=O)c2ccc3nc[nH]c3c2)c(OC)c1OC	MsrA inh 5.1 | MsrA conf inactive
O=c1oc2ccccc2c2[nH]ccc12	none
CC(C)[C@H](NC(=O)OC(C)(C)C)C(=O)N1CCC(Oc2cccnc2)CC1	none (no result: MsrA act, NadD block, MsrA inh)
Cn1c(O)c(N=NC(=O)CNC(=O)c2cccnc2)c2ccccc21	MsrA inh 4.7 | MsrA conf inactive
O=S(=O)(Nc1nc2ccccc2nc1Cl)c1ccc2c(c1)OCCO2	none
O=C(NC(=S)Nc1ccccc1N1CCOCC1)c1ccco1	MsrA inh 8.0 | MsrA conf inactive
O=C(Nc1ccc(Br)cc1Br)Nc1cccc2[nH]c([C@@H]3O[C@H](CO)[C@@H](O)[C@H](O)[C@H]3O)nc12	none

Compound activity from PubChem BioAssay.
